Values joined by “and” are separate entries in the source; they are usually repeats but may differ in a detail not shown here. Equal entries are not always repeated. Records with an inconclusive call do not appear. Active and inactive are the calls of the source. How the source made its calls: active means hit-call score of the fitted dose curve at least 0.9, where 1 is the maximum; inconclusive means response in the unintended direction; inactive means score below 0.9.
Experiments:
[1] = target: rat Neurokinin-1 Receptor (NK1), Tacr1 (gene 24807) (UniProt P14600); experiment: NVS_GPCR_rNK1: NovaScreen (NVS) G Protein-Coupled Receptor Assay for rat Neurokinin-1 Receptor (NK1) (AID 2283309)
Procedure, shortened: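 Rat submaxillary gland membranes; radioligand displacement read by filter-based scintillation counting after 1 h. Primary screen in duplicate at 25 uM; actives retested in concentration series; loss of binding fitted versus DMSO.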

NCBI gene 24521 = experiment: NVS_IC_rKATPCh: NovaScreen (NVS) Ion Channel Assay for rat Potassium Channel, ATP-Sensitive (KATPCh) (AID 2283319)
Procedure, shortened: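 Rat cortical membranes; radioligand binding at ATP-sensitive K channel site, filter-based scintillation counting 2 h after dosing. Single-point duplicate screen at 25 uM, hits rerun in concentration-response up to 50 uM; loss of signal versus DMSO.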

[2] = target: rat Gamma-Aminobutyric Acid Type A Receptor, Non-Selective (GABAR-NonSelective), Gabra1 (gene 29705) (UniProt P62813); experiment: NVS_LGIC_rGABAR_NonSelective: NovaScreen (NVS) Ligand-Gated Ion Channel Assay for rat Gamma-Aminobutyric Acid Type A Receptor, Non-Selective (GABAR-NonSelective) (AID 2283326)
Procedure, shortened: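 Radioligand displacement on rat whole-brain extract, 1 h, filter scintillation readout; signal loss fitted versus DMSO. Primary screen in duplicate at 25 uM; hits (e.g. ≥30% inhibition) retested in concentration-response up to 50 uM.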

[3] = target: rat Somatostatin Receptor (SST), Sstr1 (gene 25033) (UniProt P28646); experiment: NVS_GPCR_rSST: NovaScreen (NVS) G Protein-Coupled Receptor Assay for rat Somatostatin Receptor (SST) (AID 2283314)
Procedure, shortened: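 Rat forebrain membranes; radioligand displacement read by filter-based scintillation counting 1 h after dosing. Primary screen in duplicate at 25 uM. Actives (e.g., 30% inhibition) were rerun as concentration-response to 50 uM max and fitted against DMSO.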

[4] = target: rat Opioid Receptor, Non-selective Sodium (Na+) Binding, Oprm1 (gene 25601) (UniProt P33535); experiment: NVS_GPCR_rOpiate_NonSelectiveNa: NovaScreen (NVS) G Protein-Coupled Receptor Assay for rat Opioid Receptor, Non-selective Sodium (Na+) Binding (AID 2283311)
Procedure, shortened: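 Rat forebrain membranes, radioligand displacement with filter scintillation counting, 1.5 h incubation. Screened in duplicate at 25 µM; hits then run in concentration-response up to 50 µM; loss of binding fitted versus DMSO.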

[5] = target: rat Glutamate, NMDA Agonist Site (GluNMDA), Grin1 (gene 24408) (UniProt P35439); experiment: NVS_LGIC_rGluNMDA_Agonist: NovaScreen (NVS) Ligand-Gated Ion Channel Assay for rat Glutamate, NMDA Agonist Site (GluNMDA) (AID 2283327)
Procedure, shortened: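 Rat forebrain membranes, radioligand binding in the agonist-site protocol; 1 h after dosing; filter-based scintillation counting. Single-concentration duplicate screen at 25 uM, then concentration-response up to 50 uM for actives; gain-of-signal vs DMSO.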

[6] = target: human Peripheral-type Benzodiazepine Receptor (PBR), TSPO (gene 706) (UniProt P30536); experiment: NVS_MP_hPBR: NovaScreen (NVS) Membrane Protein Assay for human Peripheral-type Benzodiazepine Receptor (PBR) (AID 2283331);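 further: hits reduce radioligand binding relative to DMSO baseline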
Procedure, shortened: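 Human colonic cell membranes were incubated with test chemical for 1 hour; radioligand binding was measured by filter-based scintillation counting. Primary screen ran in duplicate at 25 uM, with actives followed in concentration series; loss of signal versus DMSO baseline.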

[7] = target: rat Thyrotropin Releasing Hormone Receptor (TRH), Trhr (gene 25570) (UniProt Q01717); experiment: NVS_GPCR_rTRH: NovaScreen (NVS) G Protein-Coupled Receptor Assay for rat Thyrotropin Releasing Hormone Receptor (TRH) (AID 2283329);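 further: hit means lower bound tracer signal versus DMSO baseline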
Procedure, shortened: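 Competitive radioligand binding on rat forebrain membrane preparations, with filtration and scintillation readout after 4 h. Primary testing in duplicate at 25 uM; actives confirmed in concentration-response. DMSO defined baseline.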

[8] = target: rat Opioid Receptor, Non-selective Binding, Oprm1 (gene 25601) (UniProt P33535); experiment: NVS_GPCR_rOpiate_NonSelective: NovaScreen (NVS) G Protein-Coupled Receptor Assay for rat Opioid Receptor, Non-selective Binding (AID 2283318)
Procedure, shortened: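 Rat forebrain membranes, cell-free radioligand binding with filter-based scintillation counting, read 1.5 h after dosing. Primary screen in duplicate at 25 uM; actives retested in concentration series. Loss of signal versus DMSO baseline scored.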

[9] = NVS_IC_rCaDHPRCh_L: NovaScreen (NVS) Ion Channel Assay for rat Calcium Channel, Type L, Dihydropyridine Site (CaDHPRCh_L) (AID 2283320)
Procedure, shortened: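 Radioligand binding to dihydropyridine site on rat cortical membranes, filter-based scintillation counting, 1 h after dosing. Screened in duplicate at 25 uM; actives rerun in concentration-response up to 50 uM. Loss of signal versus DMSO baseline.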

[10] = target: rat Neurokinin-3 Receptor (NK3), Tacr3 (gene 24808) (UniProt P16177); experiment: NVS_GPCR_rNK3: NovaScreen (NVS) G Protein-Coupled Receptor Assay for rat Neurokinin-3 Receptor (NK3) (AID 2283310)
Procedure, shortened: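 Rat cortical membranes; radioligand binding with filtration and scintillation counting, 2 h after dosing. Primary screen in duplicate at 25 uM, then concentration-response up to 50 uM; loss of binding signal relative to DMSO.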

[11] = target: Sodium channel protein type 1 subunit alpha (Rattus norvegicus) (UniProt P04774); experiment: NVS_IC_rNaCh_site2: NovaScreen (NVS) Ion Channel Assay for rat Sodium Channel, Site 2 (NaCh) (AID 2283322);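 further: hit means loss of radioligand binding signal relative to DMSO so AC50 marks displacement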
Procedure, shortened: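 Membranes: rat forebrain. Format: competitive radioligand displacement, filter separation, scintillation readout, 1 h exposure. Primary screen in duplicate at 25 uM; actives retested in concentration series.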

[12] = target: rat Neonicotinoid receptor (NNR), Chrna7 (gene 25302) (UniProt Q05941); experiment: NVS_LGIC_rNNR_BungSens: NovaScreen (NVS) Ligand-Gated Ion Channel Assay for rat Neonicotinoid receptor (NNR) (AID 2283315)
Procedure, shortened: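 Radioligand displacement binding on rat cortical membranes, 2.5 h incubation, filtration and scintillation counting. Loss of specific binding fitted relative to DMSO.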

[13] = target: bovine Gamma-Aminobutyric Acid Type A Receptor BDZ, alpha 5 site (GABARa5), GABRA5 (gene 523515) (UniProt Q08E50); experiment: NVS_LGIC_bGABARa5: NovaScreen (NVS) Ligand-Gated Ion Channel Assay for bovine Gamma-Aminobutyric Acid Type A Receptor BDZ, alpha 5 site (GABARa5) (AID 2283323)
Procedure, shortened: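 Radioligand competitive displacement binding on bovine hippocampal membranes, read 1 hr after dosing by filter-based scintillation counting. Primary screen at 25 uM in duplicate; actives (e.g. ≥30% inhibition) then run in concentration-response up to 50 uM.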

[14] = target: rat Glutamate, AMPA Site (AMPA), Gria1 (gene 50592) (UniProt P19490); experiment: NVS_LGIC_rAMPA: NovaScreen (NVS) Ligand-Gated Ion Channel Assay for rat Glutamate, AMPA Site (AMPA) (AID 2283324)
Procedure, shortened: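 Rat forebrain membranes; radioligand binding read 1 h after dosing by filtration and scintillation counting. Duplicate single-point screen at 25 uM, then concentration-response to 50 uM for threshold hits (e.g. 30% inhibition); loss of signal vs DMSO.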

[15] = target: Voltage-dependent N-type calcium channel subunit alpha-1B (Rattus norvegicus) (UniProt Q02294); experiment: NVS_IC_rCaChN: NovaScreen (NVS) Ion Channel Assay for rat Calcium Channel, Type N (CaChN) (AID 2283317)

Chain of rat Gamma-Aminobutyric Acid Type A Receptor, Non-Selective (GABAR-NonSelective), Gabra1 (gene 29705) (P62813 whole entry, looked up): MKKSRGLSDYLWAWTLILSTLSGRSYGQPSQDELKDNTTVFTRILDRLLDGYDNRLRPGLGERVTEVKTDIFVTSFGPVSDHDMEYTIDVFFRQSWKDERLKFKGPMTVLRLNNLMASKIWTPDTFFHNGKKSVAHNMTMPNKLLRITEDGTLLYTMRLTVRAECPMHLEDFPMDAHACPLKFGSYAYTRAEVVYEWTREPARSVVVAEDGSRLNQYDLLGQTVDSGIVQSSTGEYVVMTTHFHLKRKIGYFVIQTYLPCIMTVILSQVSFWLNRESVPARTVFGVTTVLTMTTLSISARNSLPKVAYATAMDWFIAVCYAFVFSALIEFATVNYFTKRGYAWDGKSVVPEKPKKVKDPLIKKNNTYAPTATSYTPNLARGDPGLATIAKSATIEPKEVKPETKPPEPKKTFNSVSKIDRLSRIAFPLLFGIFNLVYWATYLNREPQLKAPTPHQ
Chain of bovine Gamma-Aminobutyric Acid Type A Receptor BDZ, alpha 5 site (GABARa5), GABRA5 (gene 523515) (Q08E50 whole entry, looked up): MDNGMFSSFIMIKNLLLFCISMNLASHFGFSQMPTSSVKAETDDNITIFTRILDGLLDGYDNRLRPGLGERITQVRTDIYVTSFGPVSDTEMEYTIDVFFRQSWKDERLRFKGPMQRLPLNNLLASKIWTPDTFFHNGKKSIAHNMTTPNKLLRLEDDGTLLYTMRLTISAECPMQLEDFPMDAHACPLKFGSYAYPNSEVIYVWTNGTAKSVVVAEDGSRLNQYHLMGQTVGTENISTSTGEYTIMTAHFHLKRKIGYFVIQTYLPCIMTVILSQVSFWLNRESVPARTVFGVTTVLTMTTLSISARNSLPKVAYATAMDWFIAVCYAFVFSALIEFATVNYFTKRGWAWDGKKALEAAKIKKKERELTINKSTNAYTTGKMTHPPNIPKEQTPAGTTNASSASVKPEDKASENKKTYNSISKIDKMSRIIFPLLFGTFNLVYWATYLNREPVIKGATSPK
Chain of rat Neurokinin-1 Receptor (NK1), Tacr1 (gene 24807) (P14600 whole entry, looked up): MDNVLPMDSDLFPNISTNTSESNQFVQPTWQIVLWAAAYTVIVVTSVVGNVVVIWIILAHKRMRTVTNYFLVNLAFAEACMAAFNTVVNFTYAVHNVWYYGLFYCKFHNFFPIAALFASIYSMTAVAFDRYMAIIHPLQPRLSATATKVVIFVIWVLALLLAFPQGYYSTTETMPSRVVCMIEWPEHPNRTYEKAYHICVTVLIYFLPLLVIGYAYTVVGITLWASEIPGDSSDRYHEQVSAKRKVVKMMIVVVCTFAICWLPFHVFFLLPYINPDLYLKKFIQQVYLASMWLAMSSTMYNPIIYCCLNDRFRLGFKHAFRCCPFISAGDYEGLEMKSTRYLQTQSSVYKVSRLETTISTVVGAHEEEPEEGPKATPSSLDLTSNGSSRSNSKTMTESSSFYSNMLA
Chain of rat Opioid Receptor, Non-selective Binding, Oprm1 (gene 25601) (P33535 whole entry, looked up): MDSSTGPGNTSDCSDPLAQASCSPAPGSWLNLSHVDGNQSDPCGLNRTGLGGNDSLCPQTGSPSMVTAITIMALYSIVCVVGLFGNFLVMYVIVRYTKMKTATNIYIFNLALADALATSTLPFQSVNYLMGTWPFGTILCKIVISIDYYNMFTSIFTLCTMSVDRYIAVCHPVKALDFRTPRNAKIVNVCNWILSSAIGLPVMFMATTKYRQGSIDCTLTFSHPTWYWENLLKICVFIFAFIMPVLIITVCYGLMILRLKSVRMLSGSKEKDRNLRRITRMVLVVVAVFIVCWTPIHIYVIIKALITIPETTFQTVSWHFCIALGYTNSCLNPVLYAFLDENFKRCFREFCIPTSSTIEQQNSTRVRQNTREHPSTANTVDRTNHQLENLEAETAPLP
Chain of rat Opioid Receptor, Non-selective Sodium (Na+) Binding, Oprm1 (gene 25601) (P33535 whole entry, looked up): as above
Chain of human Peripheral-type Benzodiazepine Receptor (PBR), TSPO (gene 706) (P30536 whole entry, looked up): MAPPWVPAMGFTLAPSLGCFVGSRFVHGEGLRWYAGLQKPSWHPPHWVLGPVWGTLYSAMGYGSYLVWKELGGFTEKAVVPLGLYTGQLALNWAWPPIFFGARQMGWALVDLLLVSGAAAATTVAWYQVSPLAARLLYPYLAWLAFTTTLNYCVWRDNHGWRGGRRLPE
Chain of rat Somatostatin Receptor (SST), Sstr1 (gene 25033) (P28646 whole entry, looked up): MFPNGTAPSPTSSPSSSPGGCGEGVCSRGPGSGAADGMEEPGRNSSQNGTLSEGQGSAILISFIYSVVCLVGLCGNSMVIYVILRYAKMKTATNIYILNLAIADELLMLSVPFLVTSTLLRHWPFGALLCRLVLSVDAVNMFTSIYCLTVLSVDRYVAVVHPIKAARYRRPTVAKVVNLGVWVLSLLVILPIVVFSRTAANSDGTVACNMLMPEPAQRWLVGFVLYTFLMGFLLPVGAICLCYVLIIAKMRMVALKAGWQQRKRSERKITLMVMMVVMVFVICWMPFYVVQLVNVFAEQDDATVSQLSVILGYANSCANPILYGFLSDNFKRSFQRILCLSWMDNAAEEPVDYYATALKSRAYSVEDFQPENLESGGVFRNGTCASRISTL
Chain of rat Thyrotropin Releasing Hormone Receptor (TRH), Trhr (gene 25570) (Q01717 whole entry, looked up): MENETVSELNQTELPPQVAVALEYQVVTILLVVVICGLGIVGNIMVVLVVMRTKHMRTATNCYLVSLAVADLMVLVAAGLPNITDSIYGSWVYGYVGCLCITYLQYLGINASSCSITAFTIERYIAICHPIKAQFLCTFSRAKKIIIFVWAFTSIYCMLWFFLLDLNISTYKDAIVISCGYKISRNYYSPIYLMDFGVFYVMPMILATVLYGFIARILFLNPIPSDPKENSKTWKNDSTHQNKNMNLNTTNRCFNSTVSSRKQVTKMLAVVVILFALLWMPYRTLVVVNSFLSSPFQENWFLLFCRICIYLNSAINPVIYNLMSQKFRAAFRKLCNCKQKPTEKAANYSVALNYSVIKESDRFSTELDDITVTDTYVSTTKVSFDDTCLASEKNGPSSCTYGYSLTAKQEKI
Chain of rat Neurokinin-3 Receptor (NK3), Tacr3 (gene 24808) (P16177 whole entry, looked up): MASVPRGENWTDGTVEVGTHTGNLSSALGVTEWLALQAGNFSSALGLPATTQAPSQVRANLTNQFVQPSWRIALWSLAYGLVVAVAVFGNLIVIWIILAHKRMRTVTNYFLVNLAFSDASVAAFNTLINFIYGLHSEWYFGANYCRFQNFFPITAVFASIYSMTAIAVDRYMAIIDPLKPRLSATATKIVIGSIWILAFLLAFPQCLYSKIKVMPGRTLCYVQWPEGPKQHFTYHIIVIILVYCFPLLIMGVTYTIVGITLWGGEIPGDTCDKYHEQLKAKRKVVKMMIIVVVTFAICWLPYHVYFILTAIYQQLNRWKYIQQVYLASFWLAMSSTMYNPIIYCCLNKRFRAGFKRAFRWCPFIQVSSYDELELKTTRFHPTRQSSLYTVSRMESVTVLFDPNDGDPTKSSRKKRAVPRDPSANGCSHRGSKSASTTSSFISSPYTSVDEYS
Chain of rat Glutamate, AMPA Site (AMPA), Gria1 (gene 50592) (P19490 whole entry, looked up): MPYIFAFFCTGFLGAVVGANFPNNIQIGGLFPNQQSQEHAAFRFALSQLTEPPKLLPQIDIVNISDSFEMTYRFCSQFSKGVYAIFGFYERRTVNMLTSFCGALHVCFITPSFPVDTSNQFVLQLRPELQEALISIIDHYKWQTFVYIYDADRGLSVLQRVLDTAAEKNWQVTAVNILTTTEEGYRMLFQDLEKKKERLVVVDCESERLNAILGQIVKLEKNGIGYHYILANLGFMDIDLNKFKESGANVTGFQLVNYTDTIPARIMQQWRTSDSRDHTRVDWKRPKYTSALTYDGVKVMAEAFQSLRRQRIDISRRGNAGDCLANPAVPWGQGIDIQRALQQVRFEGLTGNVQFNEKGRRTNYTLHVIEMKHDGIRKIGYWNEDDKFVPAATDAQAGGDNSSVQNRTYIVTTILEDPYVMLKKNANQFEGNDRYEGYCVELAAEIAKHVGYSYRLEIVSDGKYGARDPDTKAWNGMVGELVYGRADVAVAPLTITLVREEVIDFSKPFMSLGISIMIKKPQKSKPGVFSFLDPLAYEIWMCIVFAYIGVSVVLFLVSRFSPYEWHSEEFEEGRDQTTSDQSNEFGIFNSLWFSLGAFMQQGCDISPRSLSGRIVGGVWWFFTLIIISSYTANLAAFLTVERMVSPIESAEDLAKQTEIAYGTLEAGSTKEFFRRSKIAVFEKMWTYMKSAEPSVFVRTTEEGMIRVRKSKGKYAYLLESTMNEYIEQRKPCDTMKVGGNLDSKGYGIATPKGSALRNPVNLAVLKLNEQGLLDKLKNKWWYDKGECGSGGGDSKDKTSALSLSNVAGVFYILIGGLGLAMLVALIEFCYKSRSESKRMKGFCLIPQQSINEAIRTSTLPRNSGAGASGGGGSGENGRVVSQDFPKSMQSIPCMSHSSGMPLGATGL
Chain of rat Neonicotinoid receptor (NNR), Chrna7 (gene 25302) (Q05941 whole entry, looked up): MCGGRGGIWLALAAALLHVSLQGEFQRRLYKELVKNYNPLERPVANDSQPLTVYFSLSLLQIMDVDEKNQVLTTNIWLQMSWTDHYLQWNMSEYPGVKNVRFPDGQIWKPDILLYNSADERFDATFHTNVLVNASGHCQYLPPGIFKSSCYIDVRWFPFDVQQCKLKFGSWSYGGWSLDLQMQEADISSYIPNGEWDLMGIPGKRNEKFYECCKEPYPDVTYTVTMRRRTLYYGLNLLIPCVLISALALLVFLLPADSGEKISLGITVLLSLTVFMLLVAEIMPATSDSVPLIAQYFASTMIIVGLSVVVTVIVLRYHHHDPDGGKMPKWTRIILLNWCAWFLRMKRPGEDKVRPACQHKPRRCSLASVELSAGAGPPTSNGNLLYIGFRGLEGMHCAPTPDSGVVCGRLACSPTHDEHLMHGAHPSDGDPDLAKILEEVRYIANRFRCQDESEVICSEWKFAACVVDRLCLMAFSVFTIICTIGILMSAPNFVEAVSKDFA

With COC(=O)C(C)Oc1ccc(Oc2ccc(Cl)cc2Cl)cc1 (configuration not stated) the outcome [1] was “inactive” and the outcome (NCBI gene 24521) was “inactive”.

For N#Cc1cc(Br)c(O)c(Br)c1, the outcome [2] was “inactive”.

In the case of CN(C)C(=S)SSC(=S)N(C)C, the outcome [3] is reported as “inactive” and the outcome [2] is reported as “inactive”.

For COc1nc(C)nc(NC(=O)NS(=O)(=O)c2ccccc2CCC(F)(F)F)n1, the outcome [1] was “inactive”, the outcome [4] was “inactive” and the outcome [5] was “inactive”.

With COP(=S)(OC)Oc1nc(Cl)c(Cl)cc1Cl the outcome [4] was “inactive”, the outcome [3] was “inactive” and the AC50 [6] was 17.9 µM (active).

With N#Cc1nn(-c2c(Cl)cc(C(F)(F)F)cc2Cl)c(N)c1S(=O)C(F)(F)F (configuration not stated) the outcome [7] was “inactive”.

For C#CCOS(=O)OC1CCCCC1Oc1ccc(C(C)(C)C)cc1 (configuration not stated), the outcome [8] was “inactive”, the AC50 [9] was 37.4 µM (active) and the AC50 [6] was 18.2 µM (active).

In the case of C=CCC1=C(C)C(OC(=O)C2C(C=C(C)C)C2(C)C)CC1=O (configuration not stated), the outcome [10] is reported as “inactive”, the AC50 [2] is reported as 7.41 µM (active) and 66.1 nM (active) and the outcome [6] is reported as “inactive”.

With CCCC1COC(Cn2cncn2)(c2ccc(Cl)cc2Cl)O1 (configuration not stated) the AC50 [4] was 25 µM (active), the AC50 [8] was 10.1 µM (active) and the AC50 [11] was 25 µM (active). For the same compound, the AC50 [6] was 17.3 µM (active).

For CCOP(=S)(OCC)SCn1c(=O)oc2cc(Cl)ccc21, the outcome [12] was “inactive” and the AC50 [6] was 2.65 µM (active).

For CCOC(=O)CC(SP(=S)(OC)OC)C(=O)OCC (configuration not stated), the outcome [3] was “inactive” and the AC50 [6] was 2.17 µM (active).

In the case of O=C(O)COc1nc(Cl)c(Cl)cc1Cl, the outcome [6] is reported as “inactive”.

With CCON=C(CC)C1=C(O)CC(c2c(C)cc(C)cc2C)CC1=O (configuration not stated) the outcome [6] was “inactive”.

With COP(N)(=O)SC (configuration not stated) the outcome [6] was “inactive”.

For COC(=O)N(OC)c1ccccc1COc1ccn(-c2ccc(Cl)cc2)n1, the AC50 [6] was 0.105 µM (active).

With COc1ccc(C(c2ccc(OC)cc2)C(Cl)(Cl)Cl)cc1 the outcome [1] was “inactive”, the outcome [8] was “inactive” and the outcome [9] was “inactive”. For the same compound, the outcome [13] was “inactive”, the outcome [14] was “inactive” and the outcome [6] was “inactive”.

For CNC(=S)S, the outcome [10] was “inactive”, the outcome [14] was “inactive” and the outcome [7] was “inactive”. For the same compound, the outcome [6] was “inactive”.

In the case of COC(=O)C=C(C)OP(=O)(OC)OC, the outcome [4] is reported as “inactive”.

For CCCCOC(=O)c1ccccc1C(=O)OCCCC, the outcome [15] was “inactive”, the outcome [8] was “inactive” and the AC50 [13] was 32.5 µM (active) and 19.3 µM (active). The AC50 [6] was 22.1 µM (active) [middle of 5 runs].

For CCNc1nc(Cl)nc(NCC)n1, the outcome [15] was “inactive” and the AC50 [6] was 46.2 µM (active).
